Results filed as inconclusive are left out. The source made the active and inactive calls. The calls were made as follows, unless noted: active = hit-call score of the fitted dose curve at least 0.9, where 1 is the maximum; inactive = score below 0.9.

In test [1] the target is Myc proto-oncogene protein (Homo sapiens) (UniProt P01106). In words: ATG_Myc_CIS: Attagene CIS-FACTORIAL HepG2 Assay for human Myelocytomatosis (Myc) Proto-Oncogene Transcription Factor (AID 2282990). As to conditions: HepG2, Attagene cis-reporter transcription factor activity; actives raise or lower the signal. Summed up: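 Multiplexed cis-reporter transcription in HepG2 cells after 24 h chemical treatment. Reporter mRNA measured by RT-PCR and capillary electrophoresis fluorescence; activity fitted bidirectionally against DMSO control.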

A short description of test [2]: ATG_NRF2_ARE_CIS: Attagene CIS-FACTORIAL HepG2 Assay for human Nuclear Factor Erythroid 2 Related Factor 2 (NFR2) response to Antioxidant Response Elements (ARE) (AID 2282992). As to conditions: HepG2 Attagene ARE/NRF2 reporter, transcription factor activity; actives raise or lower the signal. The method, boiled down: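 Fluorescence intensity of reporter-specific cDNA fragments, separated by capillary electrophoresis, reflects mRNA induction in transfected HepG2 cells at 24 h. Activity is fitted bidirectionally, DMSO serving as baseline.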

The nature of test [3]: ATG_Oct_MLP_CIS: Attagene CIS-FACTORIAL HepG2 Assay for human Octamer-Binding Transcription Factor (Oct) (AID 2282993). The note with it: HepG2 Attagene cis-factorial Oct reporter, mRNA; actives raise or lower the signal. Summed up: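 Readout is reporter transcript level from RT-PCR with fluorescent primer extension and capillary electrophoresis, fitted in both directions against DMSO. Transfected HepG2 reporter units report endogenous factor activity after 24 h dosing.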

In test [4] the target is Cellular tumor antigen p53 (Homo sapiens) (UniProt P04637). The test is described as follows: ATG_p53_CIS: Attagene CIS-FACTORIAL HepG2 Assay for human p53 Transcription Factor (AID 2282994). As to conditions: HepG2 p53 cis-element reporter, Attagene mRNA; actives raise or lower the signal. The method, boiled down:
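Transiently transfected HepG2 (multiple cis reporter transcription units); exposure 24 h; reporter RNA via RT-PCR, 6-FAM extension, 2 h HpaI digest at 37 C, CE detection; DMSO baseline.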

A short description of test [5]: BSK_3C_TissueFactor: BioMAP Diversity Plus: 3C Assay for Tissue Factor Biomarker Activity (AID 2282997). The note with it: BioMAP 3C HUVEC, tissue factor biomarker readout; actives raise or lower the signal. Summed up:
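In this endothelial system, HUVEC are treated for 24 h and Tissue Factor is assessed by ELISA, normalised to DMSO.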

Test [6] is described as follows: BSK_3C_uPAR: BioMAP Diversity Plus: 3C Assay for Urokinase-type plasminogen activator receptor (uPAR) Biomarker Activity (AID 2282998). As to conditions: BioMAP 3C HUVEC, uPAR biomarker ELISA; actives raise or lower the signal. The method, boiled down: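 Cell-surface uPAR on HUVEC (3C system) read by ELISA at 24 h post-treatment, with DMSO as baseline and fitting in both directions. Parallel cultures stained with SRB to flag overt cytotoxicity.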
In general terms: In an ELISA, binding on a coated surface is turned into a signal by an enzyme label.

Test [7] can be described thus: BSK_3C_VCAM1: BioMAP Diversity Plus: 3C Assay for Vascular cell adhesion molecule 1 (VCAM1) Biomarker Activity (AID 2282999). As to conditions: BioMAP 3C HUVEC, VCAM1 ELISA, cytokine-stimulated; actives raise or lower the signal. The method, boiled down:
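Vascular primary endothelium (human umbilical vein) was exposed to chemicals and assayed 24 h later. VCAM-1 levels came from ELISA, with DMSO serving as baseline for bidirectional fitting.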

Test [8] can be described thus: BSK_4H_Eotaxin3: BioMAP Diversity Plus: 4H Assay for Eotaxin 3 Biomarker Activity (AID 2283000).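 As to outcome: CCL26 protein level quantified by ELISA in parallel with SRB cytotoxicity check.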 The note with it: primary human endothelial cells (HUVEC); actives raise or lower the signal. The method, boiled down: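 ELISA quantitation of CCL26 (Eotaxin-3) protein from chemically dosed human vascular endothelial cells at 24 h; increases and decreases both scored relative to DMSO-treated baseline.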

Test [9] addresses human Peroxisome Proliferator-activated Receptor delta (PPARd), PPARD (gene 5467) (UniProt Q03181). In words: ATG_PPARd_TRANS: Attagene TRANS-FACTORIAL HepG2 Assay for human Peroxisome Proliferator-activated Receptor delta (PPARd) (AID 2283002; active = hit-call score of the fitted dose curve at least 0.9, where 1 is the maximum). The method, boiled down: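 Multiplexed trans-activation format: HepG2 liver cells expressing exogenous NR-Gal4 chimeras and GAL4-UAS reporters were exposed for 24 h. Reporter mRNA was detected by RT-PCR with capillary electrophoresis fluorescence; activity fitted as gain of signal relative to DMSO.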

The target of test [10] is Retinoic acid receptor alpha (Homo sapiens) (UniProt P10276). The test is described as follows: ATG_RARa_TRANS: Attagene TRANS-FACTORIAL HepG2 Assay for human Retinoic Acid Receptor alpha (RARa) (AID 2283005; active = hit-call score of the fitted dose curve at least 0.9, where 1 is the maximum). Summed up:
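HepG2 cells transiently transfected with multiple reporter units expressing chimeric RARα-GAL4 fusion, with GAL4-UAS-driven reporters. After 24 h compound exposure, reporter mRNA induction quantified by RT-PCR and capillary electrophoresis with fluorescent labeling; gain-of-signal fitted relative to DMSO control.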

Test [11] in a line: BSK_3C_Proliferation: Cell Proliferation Assessment in the BioMAP Diversity Plus: 3C Assay (AID 2283006).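 As to AC50: potency may reflect either rise or fall in cell number versus DMSO.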 The note with it: primary human endothelial cells (HUVEC). The method, boiled down: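 Cells (human umbilical vein endothelial, sub-confluent) receive test chemical; after 48 h they are fixed in 10% trichloroacetic acid, stained with 0.1% SRB and read at 560 nm. Activity is referenced to DMSO, fitting increases and decreases.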

In test [12] the target is Nuclear receptor subfamily 1 group I member 2 (Homo sapiens) (UniProt O75469). In words: ATG_PXR_TRANS: Attagene TRANS-FACTORIAL HepG2 Assay for human Pregnane X Receptor (PXR) (AID 2283008; active = hit-call score of the fitted dose curve at least 0.9, where 1 is the maximum). The method, boiled down:
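Transient HepG2 transfectants carrying multiplexed reporter transcription units; PXR activity read through a Gal4 chimera. 24 h exposure. RT-PCR/CE fluorescence; upward curve fit referenced to DMSO.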

Test [13] concerns the target human Retinoic Acid Receptor gamma (RARg), RARG (gene 5916) (UniProt P13631). In words: ATG_RARg_TRANS: Attagene TRANS-FACTORIAL HepG2 Assay for human Retinoic Acid Receptor gamma (RARg) (AID 2283009; active = hit-call score of the fitted dose curve at least 0.9, where 1 is the maximum). The method, boiled down:
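TRANS format measured activity of exogenous NR-GAL4 fusion (RARg) in transfected HepG2 liver cells after 24 h dosing. Induced reporter RNA was detected by RT-PCR/capillary electrophoresis fluorescence, analysed in the positive direction against DMSO.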

Read-out in test [14]: Intercellular Adhesion Molecule 1 (ICAM1), ICAM1 (gene 3383)
The test is described as follows: BSK_3C_ICAM1: BioMAP Diversity Plus: 3C Assay for Intercellular Adhesion Molecule 1 (ICAM1) Biomarker Activity (AID 2283003). The note with it: primary human endothelial cells (HUVEC); actives raise or lower the signal. Summed up: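 Chemicals are dosed onto primary human umbilical vein endothelium (3C system). After 24 h, ICAM-1 is measured by ELISA, and responses are fitted bidirectionally relative to DMSO.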

Test [15] has as its target Peroxisome proliferator-activated receptor gamma (Homo sapiens) (UniProt P37231). The test is described as follows: ATG_PPARg_TRANS: Attagene TRANS-FACTORIAL HepG2 Assay for human Peroxisome Proliferator-activated Receptor-gamma (PPARg) (AID 2283007; active = hit-call score of the fitted dose curve at least 0.9, where 1 is the maximum). The method, boiled down:
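Human hepatoma HepG2, transient MRTU transfection, 24 h treatment. mRNA reporter signal by RT-PCR plus capillary electrophoresis, fluorescence detection; fitted for increase over DMSO negative control.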

Test [16] concerns the target human Peroxisome Proliferator-activated Receptor alpha (PPARa), PPARA (gene 5465) (UniProt Q07869). The test is described as follows: ATG_PPARa_TRANS: Attagene TRANS-FACTORIAL HepG2 Assay for human Peroxisome Proliferator-activated Receptor alpha (PPARa) (AID 2283001; active = hit-call score of the fitted dose curve at least 0.9, where 1 is the maximum). Summed up: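 Cells (HepG2) are transfected with multiple reporter transcription units, exposed to chemical for 24 h, then total RNA is reverse-transcribed and amplified. Labelled products are quantified by capillary electrophoresis; induction is referenced to DMSO.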

In test [17] the target is human RAR-related Orphan Receptor beta (RORb), RORB (gene 6096) (UniProt Q92753). The test is described as follows: ATG_RORb_TRANS: Attagene TRANS-FACTORIAL HepG2 Assay for human RAR-related Orphan Receptor beta (RORb) (AID 2283010; active = hit-call score of the fitted dose curve at least 0.9, where 1 is the maximum). The method, boiled down: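 Transfect HepG2 with multiple GAL4-UAS reporter transcription units; dose chemicals for 24 h; isolate RNA, reverse-transcribe and PCR-amplify reporter sequences; label, digest and resolve fragments by capillary electrophoresis; fit increases relative to DMSO.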
Chain of human RAR-related Orphan Receptor beta (RORb), RORB (gene 6096) (Q92753 whole entry, looked up, the tested form may be a part): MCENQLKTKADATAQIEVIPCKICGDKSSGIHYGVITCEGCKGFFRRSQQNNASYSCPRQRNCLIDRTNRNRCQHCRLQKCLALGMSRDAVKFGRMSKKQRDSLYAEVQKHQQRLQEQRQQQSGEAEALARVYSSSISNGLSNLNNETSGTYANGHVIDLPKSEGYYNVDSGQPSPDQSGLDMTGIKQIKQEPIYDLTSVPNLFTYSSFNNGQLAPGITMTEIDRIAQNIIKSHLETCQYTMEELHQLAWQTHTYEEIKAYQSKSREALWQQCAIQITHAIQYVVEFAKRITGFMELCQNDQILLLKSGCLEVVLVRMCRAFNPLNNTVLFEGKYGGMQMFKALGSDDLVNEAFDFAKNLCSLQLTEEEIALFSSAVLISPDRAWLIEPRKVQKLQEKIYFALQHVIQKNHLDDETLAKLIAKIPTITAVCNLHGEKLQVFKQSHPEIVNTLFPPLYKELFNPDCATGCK

Chain of Nuclear receptor subfamily 1 group I member 2 (Homo sapiens) (O75469 whole entry, looked up, the tested form may be a part): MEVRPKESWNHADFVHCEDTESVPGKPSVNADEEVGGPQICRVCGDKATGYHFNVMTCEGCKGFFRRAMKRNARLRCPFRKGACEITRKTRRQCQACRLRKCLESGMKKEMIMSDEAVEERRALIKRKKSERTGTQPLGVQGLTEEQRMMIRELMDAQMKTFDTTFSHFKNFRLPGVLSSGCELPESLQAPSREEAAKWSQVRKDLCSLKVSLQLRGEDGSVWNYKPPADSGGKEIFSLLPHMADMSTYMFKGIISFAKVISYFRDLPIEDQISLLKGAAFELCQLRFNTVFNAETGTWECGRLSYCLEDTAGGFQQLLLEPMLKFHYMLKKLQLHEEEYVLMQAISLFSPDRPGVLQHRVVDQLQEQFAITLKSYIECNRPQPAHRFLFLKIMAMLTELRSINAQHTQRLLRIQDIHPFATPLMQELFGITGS
Chain of Cellular tumor antigen p53 (Homo sapiens) (P04637 whole entry, looked up): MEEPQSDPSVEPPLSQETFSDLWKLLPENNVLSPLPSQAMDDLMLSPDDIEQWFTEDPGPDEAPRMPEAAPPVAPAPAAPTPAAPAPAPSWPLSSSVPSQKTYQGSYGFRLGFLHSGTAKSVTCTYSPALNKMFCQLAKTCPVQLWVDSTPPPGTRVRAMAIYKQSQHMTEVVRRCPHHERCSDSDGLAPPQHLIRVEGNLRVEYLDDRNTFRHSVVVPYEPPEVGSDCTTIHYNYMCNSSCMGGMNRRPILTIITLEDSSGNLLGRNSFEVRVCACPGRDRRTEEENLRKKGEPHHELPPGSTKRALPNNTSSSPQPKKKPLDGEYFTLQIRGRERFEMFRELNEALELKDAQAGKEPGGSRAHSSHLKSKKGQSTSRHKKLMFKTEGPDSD
Chain of Myc proto-oncogene protein (Homo sapiens) (P01106 whole entry, looked up): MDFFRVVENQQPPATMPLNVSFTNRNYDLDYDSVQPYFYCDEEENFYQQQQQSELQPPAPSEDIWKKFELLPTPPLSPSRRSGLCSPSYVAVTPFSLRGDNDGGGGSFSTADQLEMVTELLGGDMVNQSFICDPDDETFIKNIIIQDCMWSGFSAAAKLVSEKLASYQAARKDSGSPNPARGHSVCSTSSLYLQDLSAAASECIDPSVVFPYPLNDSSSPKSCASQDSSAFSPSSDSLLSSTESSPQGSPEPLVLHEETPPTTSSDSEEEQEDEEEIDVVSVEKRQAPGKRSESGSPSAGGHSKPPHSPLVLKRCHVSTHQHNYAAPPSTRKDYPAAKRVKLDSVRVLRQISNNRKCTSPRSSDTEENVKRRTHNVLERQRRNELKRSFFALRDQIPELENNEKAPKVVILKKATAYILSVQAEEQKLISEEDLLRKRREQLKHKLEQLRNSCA
Chain of human Peroxisome Proliferator-activated Receptor delta (PPARd), PPARD (gene 5467) (Q03181 whole entry, looked up, the tested form may be a part): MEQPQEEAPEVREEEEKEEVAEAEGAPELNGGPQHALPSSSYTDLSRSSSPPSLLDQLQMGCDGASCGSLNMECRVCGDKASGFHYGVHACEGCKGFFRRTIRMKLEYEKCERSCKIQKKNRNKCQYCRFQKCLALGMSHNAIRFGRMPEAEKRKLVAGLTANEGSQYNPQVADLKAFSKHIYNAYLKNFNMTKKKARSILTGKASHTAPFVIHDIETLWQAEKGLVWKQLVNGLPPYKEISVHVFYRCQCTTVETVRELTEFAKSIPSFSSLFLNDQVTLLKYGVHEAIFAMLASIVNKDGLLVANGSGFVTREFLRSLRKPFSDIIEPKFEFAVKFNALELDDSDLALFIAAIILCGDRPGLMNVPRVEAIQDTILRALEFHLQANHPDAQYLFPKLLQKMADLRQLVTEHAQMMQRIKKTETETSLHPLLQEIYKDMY
Chain of Retinoic acid receptor alpha (Homo sapiens) (P10276 whole entry, looked up, the tested form may be a part): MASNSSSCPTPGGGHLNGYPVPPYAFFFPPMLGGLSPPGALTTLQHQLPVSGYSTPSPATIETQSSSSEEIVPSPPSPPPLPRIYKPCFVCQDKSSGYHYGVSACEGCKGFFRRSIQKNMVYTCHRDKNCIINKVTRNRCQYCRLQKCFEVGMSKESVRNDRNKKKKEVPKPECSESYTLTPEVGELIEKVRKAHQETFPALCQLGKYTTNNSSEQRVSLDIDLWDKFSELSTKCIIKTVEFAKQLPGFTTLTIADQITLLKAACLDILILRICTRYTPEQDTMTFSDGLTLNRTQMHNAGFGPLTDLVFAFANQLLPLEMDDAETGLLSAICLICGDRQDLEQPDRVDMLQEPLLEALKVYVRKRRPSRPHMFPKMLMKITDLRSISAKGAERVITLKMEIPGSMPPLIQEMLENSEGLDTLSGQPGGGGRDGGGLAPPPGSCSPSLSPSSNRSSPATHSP
Chain of human Peroxisome Proliferator-activated Receptor alpha (PPARa), PPARA (gene 5465) (Q07869 whole entry, looked up): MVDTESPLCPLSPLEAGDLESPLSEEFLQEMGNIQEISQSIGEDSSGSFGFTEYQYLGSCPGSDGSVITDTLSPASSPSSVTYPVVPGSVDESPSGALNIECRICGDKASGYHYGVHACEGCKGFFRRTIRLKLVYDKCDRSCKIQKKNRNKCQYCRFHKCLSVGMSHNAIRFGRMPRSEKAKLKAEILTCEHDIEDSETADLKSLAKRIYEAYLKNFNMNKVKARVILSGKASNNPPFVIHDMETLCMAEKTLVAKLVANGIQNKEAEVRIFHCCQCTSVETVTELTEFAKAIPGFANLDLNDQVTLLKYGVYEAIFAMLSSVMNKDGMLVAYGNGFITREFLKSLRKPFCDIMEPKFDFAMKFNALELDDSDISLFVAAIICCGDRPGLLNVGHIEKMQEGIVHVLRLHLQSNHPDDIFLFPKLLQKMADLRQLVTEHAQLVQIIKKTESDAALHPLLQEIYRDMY
Chain of human Retinoic Acid Receptor gamma (RARg), RARG (gene 5916) (P13631 whole entry, looked up, the tested form may be a part): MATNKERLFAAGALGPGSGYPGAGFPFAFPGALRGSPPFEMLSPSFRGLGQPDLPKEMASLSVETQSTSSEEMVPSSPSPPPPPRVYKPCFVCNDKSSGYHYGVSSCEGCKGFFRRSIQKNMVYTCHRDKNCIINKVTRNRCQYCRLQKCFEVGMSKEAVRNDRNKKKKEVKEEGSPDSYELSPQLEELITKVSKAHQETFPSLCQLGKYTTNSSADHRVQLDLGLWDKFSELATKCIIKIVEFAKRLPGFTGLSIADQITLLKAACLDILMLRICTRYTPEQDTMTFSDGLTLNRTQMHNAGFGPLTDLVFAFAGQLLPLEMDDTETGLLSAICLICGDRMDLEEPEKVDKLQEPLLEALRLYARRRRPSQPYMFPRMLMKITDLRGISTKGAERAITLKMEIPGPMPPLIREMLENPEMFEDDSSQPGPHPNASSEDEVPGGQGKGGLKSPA
Chain of Peroxisome proliferator-activated receptor gamma (Homo sapiens) (P37231 whole entry, looked up): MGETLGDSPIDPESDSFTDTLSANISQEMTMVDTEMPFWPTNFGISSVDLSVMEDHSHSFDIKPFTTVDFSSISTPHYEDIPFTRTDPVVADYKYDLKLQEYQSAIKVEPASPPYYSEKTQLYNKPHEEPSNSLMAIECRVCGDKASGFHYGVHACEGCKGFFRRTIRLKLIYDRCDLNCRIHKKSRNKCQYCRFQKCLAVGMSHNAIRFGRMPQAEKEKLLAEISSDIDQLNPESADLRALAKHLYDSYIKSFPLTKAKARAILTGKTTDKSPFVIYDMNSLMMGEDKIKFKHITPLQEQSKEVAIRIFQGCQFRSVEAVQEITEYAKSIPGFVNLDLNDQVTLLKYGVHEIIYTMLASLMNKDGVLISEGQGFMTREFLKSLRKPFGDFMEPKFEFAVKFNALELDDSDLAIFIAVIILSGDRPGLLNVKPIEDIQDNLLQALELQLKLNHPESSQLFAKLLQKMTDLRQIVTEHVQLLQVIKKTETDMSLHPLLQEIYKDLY

As to `Cc1[nH]cnc1C[C@H]1CCc2c(C)c3ccccc3n2C1=O`, the molecule was called inactive in test [1], in [2], in test [5], in test [7], in test [9] and in [10]. Also, the molecule was classed as inactive in [12] and in test [13]. Further, the AC50 (as a rule, the concentration at which the activity in the assay is half-maximal) was 21 µM (active) in [3]; 7.45 µM (active) in [4]; 27.4 µM (active) in test [6]; 29.6 µM (active) in [8]; 26.1 µM (active) in test [11].
Consider `Cn1c(=O)cc(Oc2ccc(F)cc2F)c2cnc(NCC(C)(C)O)nc21`, for which the call in test [1], in [2], in test [3], in test [6], in test [14] and in test [11] was inactive. Besides, the outcome in test [12] was inactive. The AC50 in [4] was 41.7 µM (active); in [5], 1.4 µM (active); in [15] it was 6.3 µM (active).
Take `CC(C)=CCC/C(C)=C\CO`: the molecule was called inactive in test [1], in test [3], in test [4], in [5], in test [6] and in [7]. Also, the result in test [8], in test [16] and in [11] was inactive. In addition, the AC50 in [2] is 100 µM (active); in test [12], 8.73 µM (active).
On to `Cn1c(=O)c2c(ncn2C)n(C)c1=O`, for which the molecule was classed as inactive in test [1], in test [2], in test [3], in test [4], in test [5] and in test [6]. The outcome in [11], in [12] and in test [17] was inactive.
In the case of `CC(=O)OCCC(C)C`, the call in test [1], in [2], in test [3], in test [4], in test [5] and in test [6] was inactive. The result in [7], in [8], in test [14], in [11] and in test [17] was inactive.
On to `CC1=CC(=O)CC(C)(C)C1`, for which the molecule was classed as inactive in test [1], in [2], in test [3], in test [4], in test [5] and in [6]. Moreover, the result in [7], in test [8], in test [11], in test [12] and in [17] was inactive.

For the origin of these results see PubChem BioAssay (EPA / NIEHS).
